Reference: PubChem BioAssay
Where “and” joins values, the source holds several entries; their conditions need not be identical. Identical values can stand only once. Calls of active or inactive are those of the source. Cut-off read from the data, not from the text of the source, unless noted: active = parasite load remaining mostly below about 12% (no sharp cut-off); inactive = mostly above about 10%.

What was measured:
[1] = liver-stage malaria parasite growth inhibition, primary screen, cell-based, HepG2, luciferase luminescence, HepG2 viability (AID 624349);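 note: 100% = mean of DMSO negative control wells on the same plate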; conditions: P. berghei liver stage in HepG2, luciferase luminescence, concentration not given here; parasite load remaining: stronger effect = lower value; viability: measured here: HepG2 viability without parasites
[2] = stimulators of nuclear beta-catenin in C2C12, primary screen, imaging, WNT3A-conditioned medium, mouse C2C12, NPC library (AID 1117326; in the data active = nuclear beta-catenin stimulation mostly above about 4.2%, no sharp cut-off; inactive = mostly below about 10%; note: reference of the scale not given here); conditions: stronger effect = higher value
[3] = stimulators of insulin release from INS-1E, primary screen, cell-based, 5 mM glucose, NPC library (AID 1117329;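 active = compound raises insulin release from rat beta cells at 5 mM glucose, no numeric limit stated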; note: reference of the scale not given here); conditions: rat INS-1E insulin secretion, at 10 µM, stronger effect = higher value
[4] = growth inhibition of GSK3B-pretreated HCT116 cells – cell-based, CellTiter-Glo, 0.2 to 20 µM (AID 1117336;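 active = compounds lowering colon cancer cell viability after pretreatment blocking the GSK3B kinase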); conditions: HCT116 viability after GSK3B inhibitor, at 20 µM, stronger effect = higher value
[5] = inhibition of endothelial tube formation, primary screen, imaging, VEGF stimulated, CD31 staining, tube area, NPC library (AID 1117340;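 active = compound that reduces growth-factor-driven endothelial tube area in a mixed cell culture, no cutoff stated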); conditions: VEGF-stimulated ADSC/ECFC co-culture, at 10 µM, stronger effect = higher value
[6] = glucagon-like peptide 1 release enhancers, primary assay, NCI-H716 cell line, NPC library (AID 1117341;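 active = compound raises GLP1 secretion from the human gut endocrine cells, with no numeric limit stated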; note: reference of the scale not given here); conditions: NCI-H716 cells, at 10 µM, stronger effect = higher value
[7] = HCT116 colon cancer cell growth inhibition, primary screen, CellTiter-Glo luminescence, NPC library (AID 1117342;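 active = compounds that lower survival of HCT116 colon cancer cells in the luminescence readout, no numeric limit stated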); conditions: at 20 µM (top of the series)
[8] = CellTiter-Glo luminescent readout of SW480 viability loss, NPC library primary (AID 1117343;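 active = compounds that lower viability of the colon cancer cells in the luminescence readout, with no numeric limit stated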); conditions: CellTiter-Glo luminescence; at 20 µM (top of the series)
[9] = decreased DLD-1 cellular survival, CellTiter-Glo luminescent readout, NPC compound collection, primary HTS (AID 1117346;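 active = compounds that lower survival of DLD-1 colon cancer cells in the luminescence readout, no cutoff given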); conditions: DLD-1 viability, CellTiter-Glo luminescence; at 20 µM (top of the series)
[10] = target: 6-phosphogluconate dehydrogenase, decarboxylating (Homo sapiens) (UniProt P52209); experiment: 6PGD enzyme inhibitors, primary screen, biochemical, human, recombinant enzyme, NADPH absorbance (AID 1159550;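 active = at least 20% inhibition of 6-phosphogluconate dehydrogenase activity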); conditions: recombinant 6PGD, NADPH absorbance 341 nm; at 10 µM; stronger effect = higher value
Sequence of 6-phosphogluconate dehydrogenase, decarboxylating (Homo sapiens) (P52209 whole entry, looked up): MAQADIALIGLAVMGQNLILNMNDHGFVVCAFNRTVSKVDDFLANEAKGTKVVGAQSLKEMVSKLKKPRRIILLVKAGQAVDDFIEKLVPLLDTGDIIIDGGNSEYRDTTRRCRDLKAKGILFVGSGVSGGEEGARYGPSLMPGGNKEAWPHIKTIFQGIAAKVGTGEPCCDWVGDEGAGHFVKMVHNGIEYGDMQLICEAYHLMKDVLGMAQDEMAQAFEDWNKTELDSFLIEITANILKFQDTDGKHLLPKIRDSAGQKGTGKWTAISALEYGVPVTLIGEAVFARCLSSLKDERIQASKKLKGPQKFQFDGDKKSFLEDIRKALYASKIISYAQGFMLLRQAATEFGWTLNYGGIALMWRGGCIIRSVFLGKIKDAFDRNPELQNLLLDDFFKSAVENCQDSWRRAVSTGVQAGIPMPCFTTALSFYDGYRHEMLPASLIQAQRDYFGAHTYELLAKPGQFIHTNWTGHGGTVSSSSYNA

Cc1onc(-c2ccccc2)c1C(=O)N[C@@H]1C(=O)N2[C@@H]1SC(C)(C)[C@@H]2C(=O)O
0.5%: nuclear beta-catenin stimulation ([2]; stimulation, at 2 µM)
72.5%: viability [1]
inactive: parasite load remaining [1] 27.2% | nuclear beta-catenin stimulation ([2]; at 10 µM) -2.3% | insulin secretion stimulation [3] 6.3% | viability decrease [4] 0.4% | tube area decrease [5] -1.6% | GLP1 secretion stimulation [6] -3.6% | inhibition of viability [7] 5.3% | viability decrease (inhibition) [8] -4.9% | viability decrease (inhibition) [9] -3.8% | inhibition [10] 8.76%

CCCCCC(C)N (centres undefined)
77.1% and 86.1%: viability [1]
3.7%: nuclear beta-catenin stimulation ([2]; stimulation, at 2 µM)
inactive: parasite load remaining [1] 115% and 42.4% | nuclear beta-catenin stimulation ([2]; at 10 µM) 1.8% | insulin secretion stimulation [3] 3.3% | viability decrease [4] 11.8% | tube area decrease [5] 4.3% | GLP1 secretion stimulation [6] 0% | inhibition of viability [7] -3.73% | viability decrease (inhibition) [8] -37.6% | viability decrease (inhibition) [9] 1.5% | inhibition [10] -7.17%

CC1(C)OC(=O)NC1=O
inactive: parasite load remaining [1] 76.1% and 103% and 63.9% | nuclear beta-catenin stimulation ([2]; at 10 µM) 1.7% | insulin secretion stimulation [3] 0.6% | viability decrease [4] -28.6% | tube area decrease [5] 2.9% | GLP1 secretion stimulation [6] -6.6% | inhibition of viability [7] 17.4% | viability decrease (inhibition) [9] -3.2% | inhibition [10] 10.2%
2.2%: nuclear beta-catenin stimulation ([2]; stimulation, at 2 µM)
active: viability decrease (inhibition) [8] 11.1%
96.6% and 74.2% and 92.6%: viability [1]

CC(=O)NCCCCCC(=O)O
98.6%: viability [1]
inactive: parasite load remaining [1] 132% | nuclear beta-catenin stimulation ([2]; at 10 µM) 0.2% | insulin secretion stimulation [3] 1.2% | viability decrease [4] -17.4% | tube area decrease [5] -4.2% | GLP1 secretion stimulation [6] -0.1% | inhibition of viability [7] -1.55% | viability decrease (inhibition) [8] 24.9% | viability decrease (inhibition) [9] -11.9% | inhibition [10] -3.52%
0.7%: nuclear beta-catenin stimulation ([2]; stimulation, at 2 µM)

O=C(O)P(=O)(O)O
-0.8%: nuclear beta-catenin stimulation ([2]; stimulation, at 2 µM)
inactive: parasite load remaining [1] 127% and 15.8% | nuclear beta-catenin stimulation ([2]; at 10 µM) 0.2% | insulin secretion stimulation [3] 0.5% | viability decrease [4] -27.7% | tube area decrease [5] 0.7% | GLP1 secretion stimulation [6] -0.4% | inhibition of viability [7] -5.05% | viability decrease (inhibition) [8] 2.3% | viability decrease (inhibition) [9] -16.6% | inhibition [10] -6.34%
69.2% and 92.6%: viability [1]

Nc1ccc(S(=O)(=O)Nc2ccc(Cl)nn2)cc1
4.5%: nuclear beta-catenin stimulation ([2]; stimulation, at 2 µM)
105% and 69.3% and 92.4%: viability [1]
inactive: parasite load remaining [1] 128% and 127% and 54.3% | nuclear beta-catenin stimulation ([2]; at 10 µM) 3.3% | insulin secretion stimulation [3] 1% | viability decrease [4] 6.1% | tube area decrease [5] 12.6% | GLP1 secretion stimulation [6] -1.5% | inhibition of viability [7] -6.17% | viability decrease (inhibition) [8] 15.5% | viability decrease (inhibition) [9] 0.7% | inhibition [10] 10.1%

COc1ccc(NS(=O)(=O)c2ccc(N)cc2)nn1
inactive: parasite load remaining [1] 118% and 103% and 48% | nuclear beta-catenin stimulation ([2]; at 10 µM) -1.8% | insulin secretion stimulation [3] 0.2% | viability decrease [4] -9.5% | tube area decrease [5] 14% | GLP1 secretion stimulation [6] 0.3% | inhibition of viability [7] -7.97% | viability decrease (inhibition) [8] 2.4% | viability decrease (inhibition) [9] -8.6% | inhibition [10] -7.32%
101% and 69.5% and 83.6%: viability [1]
2.2%: nuclear beta-catenin stimulation ([2]; stimulation, at 2 µM)

COc1cnc(NS(=O)(=O)c2ccc(N)cc2)nc1
93.4% and 66.1% and 87.2%: viability [1]
2%: nuclear beta-catenin stimulation ([2]; stimulation, at 2 µM)
inactive: parasite load remaining [1] 75.1% and 108% and 64.2% | nuclear beta-catenin stimulation ([2]; at 10 µM) 0.2% | insulin secretion stimulation [3] 1.9% | viability decrease [4] -21.6% | tube area decrease [5] -5.6% | GLP1 secretion stimulation [6] 0.5% | inhibition of viability [7] -7.43% | viability decrease (inhibition) [8] 23.4% | viability decrease (inhibition) [9] -14.6% | inhibition [10] -8.19%

CC(=O)OCC(COC(C)=O)OC(C)=O
73.5% and 86.5%: viability [1]
inactive: parasite load remaining [1] 142% and 56.1% | nuclear beta-catenin stimulation ([2]; at 10 µM) 0.2% | insulin secretion stimulation [3] 0.7% | viability decrease [4] -25.5% | tube area decrease [5] -8.3% | GLP1 secretion stimulation [6] 0.1% | inhibition of viability [7] -1.2% | viability decrease (inhibition) [8] -5.5% | viability decrease (inhibition) [9] -3.8% | inhibition [10] 1.31%
3.4%: nuclear beta-catenin stimulation ([2]; stimulation, at 2 µM)

Cc1ccnc(NS(=O)(=O)c2ccc(N)cc2)n1
92.3% and 68.7% and 98.8%: viability [1]
inactive: parasite load remaining [1] 74% and 287% and 42.8% | nuclear beta-catenin stimulation ([2]; at 10 µM) 3.8% | insulin secretion stimulation [3] -0.3% | viability decrease [4] 9.35% | tube area decrease [5] -12.6% | GLP1 secretion stimulation [6] 2.1% | inhibition of viability [7] 2.4% | viability decrease (inhibition) [8] 31.8% | viability decrease (inhibition) [9] 7.5% | inhibition [10] 2.58%
1.5%: nuclear beta-catenin stimulation ([2]; stimulation, at 2 µM)

Nc1ncnc2nc[nH]c12
inactive: parasite load remaining [1] 110% and 37.4% | nuclear beta-catenin stimulation ([2]; at 10 µM) -2.6% | insulin secretion stimulation [3] -0.3% | viability decrease [4] -4.6% | tube area decrease [5] -30.5% | GLP1 secretion stimulation [6] -1.7% | inhibition of viability [7] -30.2% | viability decrease (inhibition) [8] -59.6% | viability decrease (inhibition) [9] -23.8% | inhibition [10] 2.63%
-0.4%: nuclear beta-catenin stimulation ([2]; stimulation, at 2 µM)
91.6% and 128%: viability [1]

CC(C)(Oc1ccc(Cl)cc1)C(=O)O
2.1%: nuclear beta-catenin stimulation ([2]; stimulation, at 2 µM)
98.7% and 75.8%: viability [1]
inactive: parasite load remaining [1] 91.8% and 94% | nuclear beta-catenin stimulation ([2]; at 10 µM) 1.8% | insulin secretion stimulation [3] -2.3% | viability decrease [4] -12.6% | tube area decrease [5] -2.8% | GLP1 secretion stimulation [6] 4.6% | inhibition of viability [7] 13.2% | viability decrease (inhibition) [8] 12.2% | viability decrease (inhibition) [9] -5.25% | inhibition [10] -17.2%
